# Test results as given in the supplement of paper PMC11732987, “Enantioselective OTUD7B fragment discovery through chemoproteomics screening and high-throughput optimisation” (Communications Chemistry, 2025).
# Unmarked numbers belong to inactive results.
# Legend:
# Assay in all cases: log2 ratio of Biotin-Ahx-Ub-VS probe labelling (fragment/DMSO); higher = less target engagement (more negative = stronger competition), active = hit call of the paper (q ≤ 0.05, log2 ratio ≤ -1)
# Details in all cases: compound concentration: 200 uM; treatment time: 3 h
# ALG13 = molecular target: T1, ALG13 (UniProt Q9NP73)
# T1 sequence (whole entry): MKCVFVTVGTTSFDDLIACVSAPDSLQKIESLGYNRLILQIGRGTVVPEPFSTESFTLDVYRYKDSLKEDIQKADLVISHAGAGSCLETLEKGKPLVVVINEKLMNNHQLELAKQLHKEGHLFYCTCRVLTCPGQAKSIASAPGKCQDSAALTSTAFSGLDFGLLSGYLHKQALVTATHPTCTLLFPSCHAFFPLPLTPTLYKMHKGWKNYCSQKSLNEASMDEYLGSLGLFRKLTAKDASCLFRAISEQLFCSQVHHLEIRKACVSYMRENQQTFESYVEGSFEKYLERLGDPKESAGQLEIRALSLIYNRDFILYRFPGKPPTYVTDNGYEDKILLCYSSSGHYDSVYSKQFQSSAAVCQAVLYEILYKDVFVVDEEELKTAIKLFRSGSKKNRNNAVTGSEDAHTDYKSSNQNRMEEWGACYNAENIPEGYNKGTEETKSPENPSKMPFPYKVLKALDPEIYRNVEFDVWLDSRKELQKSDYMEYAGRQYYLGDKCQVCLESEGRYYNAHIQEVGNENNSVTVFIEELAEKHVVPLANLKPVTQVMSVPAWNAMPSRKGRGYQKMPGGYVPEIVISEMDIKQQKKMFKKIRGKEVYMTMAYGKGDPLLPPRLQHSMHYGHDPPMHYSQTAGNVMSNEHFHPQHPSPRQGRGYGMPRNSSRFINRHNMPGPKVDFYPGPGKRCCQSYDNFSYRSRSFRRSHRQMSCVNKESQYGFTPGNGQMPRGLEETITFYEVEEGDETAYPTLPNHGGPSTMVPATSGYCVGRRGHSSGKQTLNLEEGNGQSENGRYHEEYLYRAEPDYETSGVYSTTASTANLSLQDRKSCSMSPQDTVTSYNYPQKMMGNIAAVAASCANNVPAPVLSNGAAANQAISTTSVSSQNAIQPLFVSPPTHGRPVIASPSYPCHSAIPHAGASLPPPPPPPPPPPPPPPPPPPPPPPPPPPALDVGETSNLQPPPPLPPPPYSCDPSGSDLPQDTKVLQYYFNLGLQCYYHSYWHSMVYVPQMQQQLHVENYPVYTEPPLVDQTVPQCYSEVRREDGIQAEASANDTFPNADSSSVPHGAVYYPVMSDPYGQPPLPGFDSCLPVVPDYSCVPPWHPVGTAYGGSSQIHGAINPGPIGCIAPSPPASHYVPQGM
# Outline: (§1)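 Fragment (200 µM) or vehicle was incubated for 3 h with triplicate HEK293T lysate samples of 495 µg, which were then treated with Biotin-Ahx-Ub-VS at 0.5 µM final for 1 h. Labelled DUBs were enriched on NeutrAvidin, digested with LysC and trypsin, and analysed by diaPASEF LC-MS/MS. Values are average log2 fragment/vehicle ratios from an unpaired t-test on global-median-normalised Spectronaut label-free quantities, using proteins with ≥2 unique peptides.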
# ATXN3 = ATXN3 (UniProt P54252)
# Outline: as §1
# BAP1 = molecular target: T2, BAP1 (UniProt Q92560)
# T2 sequence (whole entry): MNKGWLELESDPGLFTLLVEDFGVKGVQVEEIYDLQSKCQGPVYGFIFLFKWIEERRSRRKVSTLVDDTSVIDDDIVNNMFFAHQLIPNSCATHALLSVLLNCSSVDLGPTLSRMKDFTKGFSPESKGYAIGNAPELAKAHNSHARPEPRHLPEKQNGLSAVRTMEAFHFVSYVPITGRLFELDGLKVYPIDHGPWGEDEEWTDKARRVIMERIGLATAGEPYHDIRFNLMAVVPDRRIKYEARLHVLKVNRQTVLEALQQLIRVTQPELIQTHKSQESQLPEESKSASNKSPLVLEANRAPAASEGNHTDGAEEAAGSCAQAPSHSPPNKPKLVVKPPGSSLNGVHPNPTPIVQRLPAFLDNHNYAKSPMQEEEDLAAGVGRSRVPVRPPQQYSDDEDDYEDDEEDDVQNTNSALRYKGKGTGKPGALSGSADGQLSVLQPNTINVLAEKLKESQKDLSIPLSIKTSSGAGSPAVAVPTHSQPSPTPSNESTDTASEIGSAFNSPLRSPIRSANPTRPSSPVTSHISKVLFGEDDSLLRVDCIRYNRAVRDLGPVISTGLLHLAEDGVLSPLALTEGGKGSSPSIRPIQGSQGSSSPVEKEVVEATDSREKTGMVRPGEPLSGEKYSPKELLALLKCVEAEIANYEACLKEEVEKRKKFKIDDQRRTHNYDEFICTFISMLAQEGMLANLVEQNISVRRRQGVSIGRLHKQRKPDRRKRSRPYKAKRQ
# Outline: as §1
# EIF3F = EIF3F (UniProt O00303)
# Outline: as §1
# EIF3H = EIF3H (UniProt O15372)
# Outline: as §1
# FAM105A = molecular target: T3, FAM105A (UniProt Q9NUU6)
# T3 sequence (whole entry): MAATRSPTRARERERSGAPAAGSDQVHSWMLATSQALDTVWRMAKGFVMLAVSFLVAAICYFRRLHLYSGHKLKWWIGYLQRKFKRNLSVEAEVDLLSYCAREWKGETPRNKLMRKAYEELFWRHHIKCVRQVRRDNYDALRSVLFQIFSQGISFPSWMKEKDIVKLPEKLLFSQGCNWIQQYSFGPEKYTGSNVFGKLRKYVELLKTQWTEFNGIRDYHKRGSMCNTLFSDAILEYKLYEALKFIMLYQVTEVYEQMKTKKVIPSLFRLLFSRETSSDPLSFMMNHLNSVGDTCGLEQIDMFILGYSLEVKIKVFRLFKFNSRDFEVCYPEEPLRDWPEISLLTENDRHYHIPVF
# Outline: as §1
# OTUB1 = OTUB1 (UniProt Q96FW1)
# Outline: as §1
# OTUD4 = molecular target: T4, OTUD4 (UniProt Q01804)
# T4 sequence (whole entry): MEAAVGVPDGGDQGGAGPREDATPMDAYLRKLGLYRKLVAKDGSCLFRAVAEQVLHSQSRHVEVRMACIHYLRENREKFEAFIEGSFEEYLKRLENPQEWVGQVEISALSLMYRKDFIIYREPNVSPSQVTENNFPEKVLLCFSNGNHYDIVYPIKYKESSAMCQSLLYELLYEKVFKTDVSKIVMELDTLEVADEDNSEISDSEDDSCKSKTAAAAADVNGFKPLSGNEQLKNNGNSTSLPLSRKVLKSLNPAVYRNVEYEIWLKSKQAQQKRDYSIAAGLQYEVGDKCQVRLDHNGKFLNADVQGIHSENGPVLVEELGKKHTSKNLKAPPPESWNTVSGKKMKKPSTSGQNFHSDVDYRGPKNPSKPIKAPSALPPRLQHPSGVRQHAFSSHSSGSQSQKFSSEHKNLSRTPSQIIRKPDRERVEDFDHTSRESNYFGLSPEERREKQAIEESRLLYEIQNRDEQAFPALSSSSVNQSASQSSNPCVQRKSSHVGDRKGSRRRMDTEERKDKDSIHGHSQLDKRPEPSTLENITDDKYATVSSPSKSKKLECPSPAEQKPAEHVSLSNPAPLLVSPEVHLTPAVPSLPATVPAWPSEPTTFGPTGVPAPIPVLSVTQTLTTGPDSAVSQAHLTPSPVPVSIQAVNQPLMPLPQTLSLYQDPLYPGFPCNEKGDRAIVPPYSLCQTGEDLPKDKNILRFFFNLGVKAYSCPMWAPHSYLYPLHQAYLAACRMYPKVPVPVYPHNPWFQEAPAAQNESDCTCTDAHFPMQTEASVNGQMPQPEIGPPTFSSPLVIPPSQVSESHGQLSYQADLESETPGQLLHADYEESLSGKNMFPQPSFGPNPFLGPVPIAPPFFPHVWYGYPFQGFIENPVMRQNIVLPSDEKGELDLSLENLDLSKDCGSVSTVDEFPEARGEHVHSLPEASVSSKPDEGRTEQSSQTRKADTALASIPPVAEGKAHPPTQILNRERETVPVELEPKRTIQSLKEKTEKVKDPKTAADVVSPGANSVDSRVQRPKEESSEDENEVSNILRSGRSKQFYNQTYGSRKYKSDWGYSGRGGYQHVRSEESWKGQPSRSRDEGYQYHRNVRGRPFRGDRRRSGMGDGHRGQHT
# Outline: as §1
# OTUD5 = molecular target: T5, OTUD5 (UniProt Q96G74)
# T5 sequence (whole entry): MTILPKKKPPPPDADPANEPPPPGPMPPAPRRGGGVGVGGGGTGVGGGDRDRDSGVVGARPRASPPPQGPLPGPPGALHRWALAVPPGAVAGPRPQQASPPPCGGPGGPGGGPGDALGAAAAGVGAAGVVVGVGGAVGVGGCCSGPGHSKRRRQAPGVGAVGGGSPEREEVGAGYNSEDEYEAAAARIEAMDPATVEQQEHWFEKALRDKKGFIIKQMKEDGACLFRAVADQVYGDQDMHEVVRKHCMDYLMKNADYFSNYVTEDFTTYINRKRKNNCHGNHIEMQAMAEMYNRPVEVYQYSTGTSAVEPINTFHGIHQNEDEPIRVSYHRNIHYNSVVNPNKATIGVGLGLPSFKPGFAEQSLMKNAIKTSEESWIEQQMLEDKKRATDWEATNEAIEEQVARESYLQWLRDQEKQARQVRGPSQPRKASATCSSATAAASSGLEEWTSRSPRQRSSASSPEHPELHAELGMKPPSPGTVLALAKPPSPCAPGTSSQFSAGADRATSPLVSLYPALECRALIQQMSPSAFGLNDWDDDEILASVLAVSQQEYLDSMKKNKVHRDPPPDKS
# Outline: as §1
# EIF3H, sequence (O15372 whole entry): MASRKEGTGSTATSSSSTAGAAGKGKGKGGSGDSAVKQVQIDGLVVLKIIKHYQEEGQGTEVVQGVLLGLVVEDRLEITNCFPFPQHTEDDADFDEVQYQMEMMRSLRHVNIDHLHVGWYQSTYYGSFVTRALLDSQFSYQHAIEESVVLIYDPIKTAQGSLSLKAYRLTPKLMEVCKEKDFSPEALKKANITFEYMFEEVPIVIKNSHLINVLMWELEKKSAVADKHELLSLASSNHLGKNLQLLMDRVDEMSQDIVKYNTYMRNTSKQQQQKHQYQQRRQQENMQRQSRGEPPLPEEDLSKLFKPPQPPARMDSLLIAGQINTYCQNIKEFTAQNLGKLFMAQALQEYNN
# EIF3F, sequence (O00303 whole entry): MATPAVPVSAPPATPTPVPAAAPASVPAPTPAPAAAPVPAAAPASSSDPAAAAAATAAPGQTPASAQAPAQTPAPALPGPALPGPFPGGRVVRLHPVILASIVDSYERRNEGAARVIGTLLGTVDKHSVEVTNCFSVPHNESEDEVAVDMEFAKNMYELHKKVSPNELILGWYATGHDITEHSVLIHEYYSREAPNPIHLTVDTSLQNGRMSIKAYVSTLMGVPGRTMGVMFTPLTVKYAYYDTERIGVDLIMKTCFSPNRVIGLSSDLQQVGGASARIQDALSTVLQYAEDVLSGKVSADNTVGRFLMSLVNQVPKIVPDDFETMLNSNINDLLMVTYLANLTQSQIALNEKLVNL
# ATXN3, sequence (P54252 whole entry): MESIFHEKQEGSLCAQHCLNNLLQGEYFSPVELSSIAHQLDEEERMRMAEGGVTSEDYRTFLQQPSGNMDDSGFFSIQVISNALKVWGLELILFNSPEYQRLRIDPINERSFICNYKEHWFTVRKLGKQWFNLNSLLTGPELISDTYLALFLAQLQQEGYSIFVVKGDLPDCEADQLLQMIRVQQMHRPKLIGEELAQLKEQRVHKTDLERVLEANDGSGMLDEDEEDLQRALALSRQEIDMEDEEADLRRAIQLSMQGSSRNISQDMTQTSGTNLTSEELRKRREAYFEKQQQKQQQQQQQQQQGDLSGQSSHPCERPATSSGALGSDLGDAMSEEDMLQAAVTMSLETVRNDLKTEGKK
# OTUB1, sequence (Q96FW1 whole entry): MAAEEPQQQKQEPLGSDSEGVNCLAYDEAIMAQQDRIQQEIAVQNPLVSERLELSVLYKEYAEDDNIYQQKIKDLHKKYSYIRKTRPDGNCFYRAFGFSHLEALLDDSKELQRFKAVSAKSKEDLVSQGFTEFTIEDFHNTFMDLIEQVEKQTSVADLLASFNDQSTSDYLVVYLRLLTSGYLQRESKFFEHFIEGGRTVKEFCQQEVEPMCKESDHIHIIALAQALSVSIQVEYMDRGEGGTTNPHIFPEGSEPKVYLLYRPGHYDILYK
smiles,measurement,setting,value
O=C(CCl)N1CCCC1c1ccsc1 (centres undefined),log2 ratio of Biotin-Ahx-Ub-VS probe labelling,ALG13,-0.0335
same,log2 ratio of Biotin-Ahx-Ub-VS probe labelling,ATXN3,-1.15 (active)
same,log2 ratio of Biotin-Ahx-Ub-VS probe labelling,BAP1,-3.75 (active)
same,log2 ratio of Biotin-Ahx-Ub-VS probe labelling,EIF3F,0.0507
same,log2 ratio of Biotin-Ahx-Ub-VS probe labelling,EIF3H,0.2
same,log2 ratio of Biotin-Ahx-Ub-VS probe labelling,FAM105A,0.313
same,log2 ratio of Biotin-Ahx-Ub-VS probe labelling,OTUB1,-0.142
same,log2 ratio of Biotin-Ahx-Ub-VS probe labelling,OTUD4,-0.382
same,log2 ratio of Biotin-Ahx-Ub-VS probe labelling,OTUD5,-0.65
